Results on nine molecules are retold here after PubChem BioAssay (NCI).

Some test systems named below: NCI-H23 lung; NCI-H226 lung; NCI-H322M lung; HOP-62 NSCLC; NCI-H460 lung; HOP-92 NSCLC; NCI-H522 lung; A549/ATCC NSCLC; 786-0 renal; COLO 205 colon; DU-145 prostate; MALME-3M melanoma; MDA-MB-231 breast; RXF 393 renal; SF-268 CNS; SF-295 CNS; SF-539 CNS; UACC-257 melanoma; K-562 leukemia; M14 melanoma.
Holding throughout (assay): NCI-60 one-dose screen, 48 h (100 = growth as untreated, 0 = no growth, -100 = all killed)
Conditions in all cases: 10 µM unless noted

Compounds without any hit were thinned out: in the full panel of roughly 83,000, 20% have a hit.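 The endpoint reported here, percent growth, reads 100 for growth as untreated, 0 for no net growth and -100 for all cells dead.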 Values without a mark were called inactive. Calls of active or inactive are those of the source. The calls were made as follows: active = growth percent below 10; inactive = the rest. Where a SMILES comes first, the peptide text is derived from it. [ ]: non-standard residue; d: D form. ξ: configuration not given here. ξD = NC(CC(=O)O)C(=O)O

Take `O=C(c1ccc(O)c(Br)c1)c1ccc(O)c(Br)c1`: the growth in the assay with NCI-H23 lung was 103%; with NCI-H226 lung, 109%; in the assay with NCI-H322M lung it was 113%; in the assay on HOP-62 NSCLC it was 102%; in the assay with NCI-H460 lung it was 111%; in the assay with HOP-92 NSCLC, 101%. In addition, the growth is 115% in the assay on NCI-H522 lung; 109% with A549/ATCC NSCLC; 107% with 786-0 renal; 112% in the assay on COLO 205 colon; 87% in the assay with DU-145 prostate; 106% with MALME-3M melanoma. The growth is 101% with MDA-MB-231 breast; 107% with RXF 393 renal; 90.6% with SF-268 CNS; 118% in the assay with SF-295 CNS; 90.1% in the assay on SF-539 CNS; 110% with UACC-257 melanoma.

Take `CCCCCCCCCCCCSC(=N)N`: the growth with NCI-H23 lung was 87.4%; in the assay on NCI-H226 lung, 107%; with NCI-H322M lung it was 68.7%; with HOP-62 NSCLC it was 58.3%; in the assay with NCI-H460 lung it was -28% (active); with HOP-92 NSCLC, -22.4% (active). The growth is 88.5% with NCI-H522 lung; 40.9% with A549/ATCC NSCLC; -37.7% (active) with 786-0 renal; -95.1% (active) in the assay on COLO 205 colon; 42.8% in the assay with DU-145 prostate; -40.8% (active) with K-562 leukemia. The growth in the assay on MDA-MB-231 breast was -30.1% (active); with RXF 393 renal, 21.5%; with SF-268 CNS, 67.8%; with SF-539 CNS it was 74.9%; in the assay on UACC-257 melanoma it was 14%; in the assay with M14 melanoma, -5.2% (active).

Consider `NCC(=O)NC(CC(=O)O)C(=O)O` (stereo not given) (H-Gly-[ξD]-OH), for which the growth was 108% in the assay with NCI-H23 lung; 100% in the assay with NCI-H226 lung; 104% in the assay with NCI-H322M lung; 101% in the assay with HOP-62 NSCLC; 110% in the assay with NCI-H460 lung; 100% in the assay with HOP-92 NSCLC. In addition, the growth with NCI-H522 lung is 87.1%; with A549/ATCC NSCLC it was 103%; in the assay on 786-0 renal it was 100%; in the assay on COLO 205 colon, 119%; in the assay on DU-145 prostate, 105%; in the assay on K-562 leukemia it was 106%. In addition, the growth is 98.1% in the assay with MALME-3M melanoma; 109% in the assay on RXF 393 renal; 107% with SF-268 CNS; 101% with SF-295 CNS; 99.3% with SF-539 CNS; 96.5% with UACC-257 melanoma. Besides, the growth in the assay on M14 melanoma was 104%.

As for `CN(C)c1ccc(C(=C2C=CC(=[N+](C)C)C=C2)c2ccc(N(C)C)cc2)cc1`, the growth is -19.9% (active) with NCI-H23 lung; -73.1% (active) in the assay with NCI-H226 lung; -42.2% (active) with NCI-H322M lung; -75.5% (active) in the assay on HOP-62 NSCLC; -39% (active) with NCI-H460 lung; -70.1% (active) in the assay on HOP-92 NSCLC. Also, the growth in the assay with NCI-H522 lung was -44.9% (active); in the assay with 786-0 renal, -96.2% (active); with COLO 205 colon, -84.3% (active); with DU-145 prostate, -91.8% (active); in the assay on K-562 leukemia, -10.4% (active); in the assay on MALME-3M melanoma it was -81.4% (active). Besides, the growth in the assay on MDA-MB-231 breast is -56.5% (active); in the assay with RXF 393 renal, -92.2% (active); in the assay with SF-268 CNS it was -74.1% (active); with SF-295 CNS, -55.2% (active); in the assay on SF-539 CNS, -70.6% (active); with UACC-257 melanoma, -62.7% (active). In addition, the growth with M14 melanoma was -80.2% (active).

Consider `COc1ccc(NC(=O)/C(=C/N2C(=O)/C(=C/c3ccc(OC)c(OC)c3)NC2=S)C(C)=O)cc1`, for which the growth in the assay with NCI-H23 lung was 64.5%; with NCI-H226 lung it was 83.1%; with NCI-H322M lung, 71.1%; in the assay with HOP-62 NSCLC, 58.4%; with NCI-H460 lung, 65.6%; in the assay with HOP-92 NSCLC, 3.15% (active). For the same molecule, the growth with NCI-H522 lung is 46.8%; in the assay on A549/ATCC NSCLC it was 63.8%; in the assay with 786-0 renal it was 99.2%; in the assay on COLO 205 colon, 107%; in the assay with DU-145 prostate, 96.4%; in the assay with MDA-MB-231 breast it was 73%. For the same molecule, the growth was 85.6% in the assay on RXF 393 renal; 78.3% with SF-268 CNS; 93.9% in the assay with SF-295 CNS; 85.1% with SF-539 CNS; 60% in the assay on UACC-257 melanoma; 53.8% in the assay on M14 melanoma.

`N#C/C(=N\Nc1ccc(Cl)cc1)C(=O)C1CC1`: the growth was 42.4% in the assay on NCI-H23 lung; 69.9% in the assay with NCI-H226 lung; 82.1% in the assay with NCI-H322M lung; 41.9% in the assay with HOP-62 NSCLC; 44.9% in the assay with NCI-H460 lung; 20% with HOP-92 NSCLC. Also, the growth in the assay with NCI-H522 lung is 35.5%; with A549/ATCC NSCLC, 40.9%; in the assay on 786-0 renal, 39.6%; in the assay on COLO 205 colon it was 60.4%; in the assay on DU-145 prostate, 74.4%; in the assay with K-562 leukemia, 63.2%. In addition, the growth is 31.1% in the assay on MALME-3M melanoma; 84.9% with RXF 393 renal; 40.9% in the assay on SF-295 CNS; 59.7% with SF-539 CNS; 3.99% (active) in the assay on UACC-257 melanoma; 52.2% in the assay on M14 melanoma.

As for `CC1(C)OC2C(COC(c3ccccc3)(c3ccccc3)c3ccccc3)OC(c3c[nH]c4c(N)ncnc34)C2O1` (stereo not given), the growth is 62.9% in the assay with NCI-H23 lung; 72.9% in the assay on NCI-H226 lung; 71.3% in the assay on NCI-H322M lung; 81.6% with HOP-62 NSCLC; 41.1% in the assay with NCI-H460 lung; 59.5% in the assay on HOP-92 NSCLC. Besides, the growth with NCI-H522 lung is 55.9%; in the assay with A549/ATCC NSCLC, 44.7%; in the assay with 786-0 renal, 62.8%; with COLO 205 colon it was 68.3%; with K-562 leukemia it was 32.4%; with MALME-3M melanoma, 93.5%. Also, the growth was 75.7% in the assay on MDA-MB-231 breast; 79% in the assay on RXF 393 renal; 57.4% with SF-268 CNS; 57.9% with SF-295 CNS; 90% in the assay on SF-539 CNS; 74.9% in the assay on UACC-257 melanoma. The growth in the assay with M14 melanoma was 52.5%.

As for `O=C1/C(=C/c2ccccn2)CCc2ccccc21`, the growth in the assay with NCI-H23 lung was 105%; in the assay with NCI-H226 lung, 98.2%; with NCI-H322M lung, 113%; with HOP-62 NSCLC, 113%; in the assay with NCI-H460 lung, 102%; in the assay on HOP-92 NSCLC, 91.5%. The growth in the assay on NCI-H522 lung is 89.9%; with A549/ATCC NSCLC it was 99.3%; in the assay with 786-0 renal, 101%; in the assay with DU-145 prostate, 103%; in the assay on K-562 leukemia, 7.2% (active); in the assay with MALME-3M melanoma it was 103%. The growth in the assay on MDA-MB-231 breast is 106%; in the assay with RXF 393 renal, 107%; with SF-268 CNS it was 102%; in the assay with SF-295 CNS, 96.8%; in the assay on SF-539 CNS, 95.4%; in the assay with UACC-257 melanoma, 105%. Also, the growth in the assay on M14 melanoma was 108%.

For `C1=C(c2ccccc2)c2ccccc2C1`, the growth is 98.5% with NCI-H23 lung; 96.3% with NCI-H226 lung; 78.4% with NCI-H322M lung; 94% in the assay with HOP-62 NSCLC; 99.5% in the assay on NCI-H460 lung; 74.8% in the assay on HOP-92 NSCLC. The growth with NCI-H522 lung is 96%; in the assay with A549/ATCC NSCLC, 106%; in the assay with 786-0 renal, 86.4%; with DU-145 prostate, 109%; with K-562 leukemia, 88.3%; in the assay on RXF 393 renal, 106%. For the same molecule, the growth is 96.6% in the assay with SF-268 CNS; 91% in the assay with SF-295 CNS; 99.5% in the assay on SF-539 CNS; 133% in the assay with UACC-257 melanoma; 92.2% with M14 melanoma.
